Molecules are shown by their SMILES. Where “and” joins values, the source holds several entries; their conditions need not be identical. Equal entries are not always repeated. More than one record can exist for a structure, and the calls need not agree. Calls of active or inactive are those of the source. How the source made its calls: active means hit-call score of the fitted dose curve at least 0.9, where 1 is the maximum; inactive means score below 0.9.

Read-out in the first test: Tissue plasminogen activator (tPA), PLAT (gene 5327)
Nature of the test: BSK_BF4T_tPA: BioMAP Diversity Plus: BF4T Assay for Tissue plasminogen activator (tPA) Biomarker Activity (AID 2284272). The conditions noted are these: primary human bronchial epithelial cells with fibroblasts. The essentials:
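tPA level quantified by ELISA at 24 h post-treatment in bronchial epithelial/dermal fibroblast co-cultures, gain of signal scored against DMSO baseline. Parallel cultures stained with 0.1% SRB (560 nm) to flag overt cytotoxicity.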
As to `NC(=O)C(F)(F)C(F)(F)F`, the outcome was inactive.
The same measure, in the same setting: as for `OCC(F)(F)OC(F)(F)C(F)(F)OC(F)(F)CO`, the entry is “inactive”.
As to `O=C(O)C(F)(F)OC(F)(F)C(F)(F)OC(F)(F)C(=O)O`, the result was inactive.
Turning to `FC(F)(F)C(F)(C(F)(F)F)C(F)(F)C(F)(F)CC1CO1` (centres undefined), the result was inactive.
With `O=C(O)C(F)(F)OC(F)(F)C(F)(F)OC(F)(F)F`, the result was inactive.
For `C=CC(=O)OCC(F)(F)C(F)F`, the AC50 is 30 µM (active) and 29.3 µM (active).
For `O=S(=O)(F)C(F)(F)C(F)(F)C(F)(F)C(F)(F)C(F)(F)C(F)(F)C(F)(F)C(F)(F)F`, the result was inactive.
In the case of `O=C(O)C(F)(OC(F)(F)C(F)(F)C(F)(F)F)C(F)(F)F` (centres undefined), the result was inactive.
For the compound `O=C(O)C(F)(F)C(F)(F)C(=O)O`, the outcome was inactive.
The same measure, in the same setting: as for `O=C(O)C=CC(F)(C(F)(F)F)C(F)(F)F`, the entry is “inactive”; as for `COC(=O)C(F)(F)C(F)(F)OC(F)(C(F)(F)F)C(F)(F)OC(F)=C(F)F` (centres undefined), “inactive”; as for `OCC(F)(F)OC(F)(F)C(F)(F)OC(F)(F)C(F)(F)OC(F)(F)F`, “inactive”.
Consider `OCC(F)(F)OC(F)(F)C(F)(F)OC(F)(F)C(F)(F)OC(F)(F)CO`, for which the AC50 was 30 µM (active) and 24 µM (active).
With `CC(O)C(F)(F)C(F)(F)F` (centres undefined), the outcome was inactive.

Read-out in another test: Plasminogen Activator Inhibitor-1 (PAI1), SERPINE1 (gene 5054)
Nature of the test: BSK_BF4T_PAI1: BioMAP Diversity Plus: BF4T Assay for Plasminogen Activator Inhibitor-1 (PAI1) Biomarker Activity (AID 2284273). The conditions noted are these: primary human bronchial epithelial cells with fibroblasts. An outline of the steps: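 PAI-1 levels quantified by ELISA 24 h post-dosing in bronchial epithelial cell plus dermal fibroblast cultures. Signal gain referenced to DMSO baseline. Sulforhodamine B total-protein staining of parallel wells checked cytotoxicity.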
As to `NC(=O)C(F)(F)C(F)(F)F`, the outcome was inactive.
As to `OCC(F)(F)OC(F)(F)C(F)(F)OC(F)(F)CO`, the result was inactive.
Same read-out and setting: with `O=C(O)C(F)(F)OC(F)(F)C(F)(F)OC(F)(F)C(=O)O` the entry was “inactive”; with `FC(F)(F)C(F)(C(F)(F)F)C(F)(F)C(F)(F)CC1CO1` (centres undefined), “inactive”; with `O=C(O)C(F)(F)OC(F)(F)C(F)(F)OC(F)(F)F`, “inactive”.
For `C=CC(=O)OCC(F)(F)C(F)F`, the outcome was inactive.
On to `O=S(=O)(F)C(F)(F)C(F)(F)C(F)(F)C(F)(F)C(F)(F)C(F)(F)C(F)(F)C(F)(F)F`, for which the outcome was inactive.
Same read-out and setting: with `O=C(O)C(F)(OC(F)(F)C(F)(F)C(F)(F)F)C(F)(F)F` (centres undefined) the entry was “inactive”.
For the compound `O=C(O)C(F)(F)C(F)(F)C(=O)O`, the result was inactive.
On to `O=C(O)C=CC(F)(C(F)(F)F)C(F)(F)F`, for which the result was inactive.
With `COC(=O)C(F)(F)C(F)(F)OC(F)(C(F)(F)F)C(F)(F)OC(F)=C(F)F` (centres undefined), the result was inactive.
As to `OCC(F)(F)OC(F)(F)C(F)(F)OC(F)(F)C(F)(F)OC(F)(F)F`, the concentration at half-maximal activity (AC50) was 25.6 µM (active) and the outcome was inactive.
As to `OCC(F)(F)OC(F)(F)C(F)(F)OC(F)(F)C(F)(F)OC(F)(F)CO`, the outcome was inactive.
With `CC(O)C(F)(F)C(F)(F)F` (centres undefined), the result was inactive.

The values are drawn from PubChem BioAssay (EPA / NIEHS).
